Reference: PubChem BioAssay (Tox21)
Results filed as inconclusive are left out. Activity calls are given as the source filed them. Unless noted, the call rests on the fitted dose curve; in most records, active means well fitted curve in the direction sought with a large enough effect in the repeat runs; inconclusive means weak or mixed curves; inactive means no such curve, though single readings can be large; an effect the other way counts as inactive or inconclusive.

How the values were obtained:
[1] = A CellTox Green Cytotoxicity Assay to monitor cytotoxicity in HepG2 cells - 16 hour (AID 1224876); further: nearly all actives have a fitted effect of over 45% in size
Outline: (§1)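 Cytotoxicity was tracked as dead-cell DNA fluorescence in HepG2 cells treated with test compounds at 37 C; each time-point value comes from one kinetic series spanning 0, 8, 16, 24, 32 and 40 h.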

[2] = qHTS RealTime-Glo MT Cell Viability Assay in HepG2 cells - 32 hour (AID 1224877); further: nearly all actives have a fitted effect of over 55% in size
Outline: (§2)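 Real-time, nonlytic viability: 600 HepG2 cells/well mixed with NanoLuc enzyme plus prosubstrate; 5 h settle, compound (DMSO) added by pintool; luminescence monitored over 40 h at 37 C.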

[3] = A CellTox Green Cytotoxicity Assay to monitor cytotoxicity in HepG2 cells - 24 hour (AID 1224878); further: nearly all actives have a fitted effect of over 45% in size
Outline: as §1

[4] = A CellTox Green Cytotoxicity Assay to monitor cytotoxicity in HepG2 cells - 40 hour (AID 1224879); further: nearly all actives have a fitted effect of over 40% in size
Outline: as §1

[5] = qHTS RealTime-Glo MT Cell Viability Assay in HEK293 cells - 0 hour (AID 1224880); further: top concentration of the series differs between compounds; nearly all actives have a fitted effect of over 45% in size
Outline: (§3)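 Kinetic, non-lysing viability readout. Seed HEK293 (600/well) with reagent, incubate 5 h at 37 C/5% CO2, pin 23 nL compound in DMSO, incubate at 37 C, read luminescence at 0, 8, 16, 24, 32, 40 h.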

[6] = A CellTox Green Cytotoxicity Assay to monitor cytotoxicity in HepG2 cells - 0 hour (AID 1224882); further: nearly all actives have a fitted effect of over 35% in size
Outline: as §1

[7] = A CellTox Green Cytotoxicity Assay to monitor cytotoxicity in HepG2 cells - 32 hour (AID 1224883); further: nearly all actives have a fitted effect of over 50% in size
Outline: as §1

[8] = A CellTox Green Cytotoxicity Assay to monitor cytotoxicity in HEK293 cells - 8 hour (AID 1224884); further: nearly all actives have a fitted effect of over 35% in size
Outline: (§4)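 Real-time, in one plate: 600 HEK293 cells/well with dead-cell DNA dye, pinned compound after 5 h, 37 C incubation over 40 h; viable cells give no appreciable fluorescence.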

[9] = qHTS RealTime-Glo MT Cell Viability Assay in HepG2 cells - 16 hour (AID 1224885); further: nearly all actives have a fitted effect of over 50% in size
Outline: as §2

[10] = qHTS RealTime-Glo MT Cell Viability Assay in HEK293 cells - 24 hour (AID 1224886); further: top concentration of the series differs between compounds; nearly all actives have a fitted effect of over 50% in size
Outline: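 Cells + reagent dispensed (600 cells/well, HEK293) → 5 h at 37 C/5% CO2 → 23 nL compound in DMSO pinned → 40 h at 37 C → luminescence read at 0, 8, 16, 24, 32, 40 h.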

[11] = qHTS RealTime-Glo MT Cell Viability Assay in HEK293 cells - 8 hour (AID 1224887); further: top concentration of the series differs between compounds; nearly all actives have a fitted effect of over 50% in size
Outline: as §3

[12] = A CellTox Green Cytotoxicity Assay to monitor cytotoxicity in HEK293 cells - 16 hour (AID 1224888); further: nearly all actives have a fitted effect of over 35% in size
Outline: as §4

[13] = qHTS RealTime-Glo MT Cell Viability Assay in HepG2 cells - 0 hour (AID 1224889); further: nearly all actives have a fitted effect of over 50% in size
Outline: as §2

[14] = A CellTox Green Cytotoxicity Assay to monitor cytotoxicity in HepG2 cells - 8 hour (AID 1224890); further: nearly all actives have a fitted effect of over 45% in size
Outline: as §1

[15] = qHTS assay to identify small molecule antagonists of the estrogen receptor alpha (ER-alpha) signaling pathway using the BG1 cell line in the presence of 0.1 nM 17-beta-estradiol - cell viability counter screen (AID 1259241); further: nearly all actives have a fitted effect of over 40% in size
Outline: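 CellTiter-Fluor read (30 min, 37C) on ER-alpha/ERE-luc VM7Luc4E2 cells; 22 hr compound treatment; agonist 0.1 nM E2 final; same-well multiplex.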

[16] = qHTS assay to identify small molecule antagonists of the androgen receptor (AR) signaling pathway using the MDA cell line in the presence of 0.5 nM R1881 - cell viability counter screen (AID 1259242); further: nearly all actives have a fitted effect of over 45% in size
Outline: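 Cells seeded at 3,000/well and allowed 5 hr at 37C, 0% CO2 before compound transfer and R1881 (0.5 nM final) addition; 16 hr later, live-cell protease fluorescence indicated cytotoxicity.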

[17] = qHTS assay to identify small molecule HDAC inhibitors (AID 1259364)
Outline: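 HCT-116 wt cells, 1,500/well, overnight attach. Compounds (DMSO) 2 h, 37 °C. HDAC-Glo I/II, 30 min RT. Luminescence.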

[18] = A CellTox Green Cytotoxicity Assay to monitor cytotoxicity in HEK293 cells - 32 hour (AID 1224881); further: nearly all actives have a fitted effect of over 40% in size
Outline: as §4

[19] = target: Estrogen receptor (Homo sapiens) (UniProt P03372); test: qHTS assay to identify small molecule antagonists of the estrogen receptor alpha (ER-alpha) signaling pathway using the BG1 cell line in the presence of 0.1 nM 17-beta-estradiol (AID 1259244); further: nearly all actives have a fitted effect of over 50% in size
Outline: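 Luciferase signal from VM7Luc4E2 ERE-reporter cells, co-dosed with test compound and 0.1 nM final 17beta-estradiol for 22 h, read with ONE-Glo.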

[20] = qHTS assay to identify small molecule phospholipidosis (PLD) inducers (AID 1259344; active means well fitted curve in the direction sought with a large enough effect; an effect the other way counts as inactive or inconclusive)
Outline: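 Cells (HepG2, 900 per well) attach for 4 h, receive LipidTOX Red and compound together, incubate 24 h at 37 C, are fixed 30 min with paraformaldehyde/Hoechst, then imaged at one site per well.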
On the % scale 0 is the no-effect control and ±100 the full control effect.

Chain of Estrogen receptor (Homo sapiens) (P03372 whole entry, looked up): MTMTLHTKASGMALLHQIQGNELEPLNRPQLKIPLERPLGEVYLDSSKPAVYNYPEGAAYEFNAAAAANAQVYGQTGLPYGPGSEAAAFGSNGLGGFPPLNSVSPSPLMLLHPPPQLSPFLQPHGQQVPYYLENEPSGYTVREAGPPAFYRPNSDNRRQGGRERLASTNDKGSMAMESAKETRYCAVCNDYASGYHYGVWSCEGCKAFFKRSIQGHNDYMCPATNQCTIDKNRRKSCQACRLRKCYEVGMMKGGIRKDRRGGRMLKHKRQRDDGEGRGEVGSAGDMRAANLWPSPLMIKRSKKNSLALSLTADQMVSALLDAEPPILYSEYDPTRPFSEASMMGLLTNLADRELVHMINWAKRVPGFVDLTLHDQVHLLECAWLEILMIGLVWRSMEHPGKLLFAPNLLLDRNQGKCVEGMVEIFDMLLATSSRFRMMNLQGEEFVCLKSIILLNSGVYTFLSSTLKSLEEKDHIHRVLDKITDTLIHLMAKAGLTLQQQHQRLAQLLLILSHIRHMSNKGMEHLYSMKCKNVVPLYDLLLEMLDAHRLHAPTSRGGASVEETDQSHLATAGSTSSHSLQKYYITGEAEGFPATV

CC(C)COC(=O)CCCCC(=O)OCC(C)C
inactive: Potency [1] | outcome [2] | Potency [3] | Potency [4] | outcome [5] | Potency [6] | Potency [7] | Potency [8] | outcome [9] | Potency [10] | Potency [11] | Potency [12] | Potency [13] | Potency [14] | Potency [15] | Potency [16] | Potency [17]

O=S1(=O)CCCC1
inactive: Potency [1] | outcome [2] | Potency [3] | Potency [4] | outcome [5] | Potency [18] | Potency [7] | Potency [8] | outcome [9] | Potency [10] | Potency [11] | Potency [12] | Potency [13] | Potency [14] | Potency [15] | Potency [16] | Potency [19] | Potency [17]

CC(=O)OCC(=O)[C@@]1(O)[C@H](OC(C)=O)C[C@H]2[C@@H]3CCC4=CC(=O)C=C[C@]4(C)[C@@]3(F)[C@@H](O)C[C@@]21C
inactive: Potency [1] | outcome [2] | Potency [3] | Potency [4] | outcome [5] | Potency [6] | Potency [7] | Potency [8] | outcome [9] | Potency [10] | Potency [11] | Potency [12] | Potency [14] | Potency [15] | Potency [16] | Potency [19] | outcome [20] | Potency [17]

O=C(Nc1cccc(C2=NCCN2)c1)Nc1cccc(C2=NCCN2)c1
inactive: cytotoxicity increase [1] -11.3% [at 15.8 µM] | activity change, negative = cytotoxic [2] 2.71% [at 15.8 µM] | cytotoxicity [3] -8.34% [at 15.8 µM] | cytotoxicity increase [4] -7.03% [at 15.8 µM] | activity change, negative = cytotoxicity [5] -5.15% [at 15.8 µM] | cytotoxicity [6] -0.131% [at 15.8 µM] | cytotoxicity increase [7] -8.68% [at 15.8 µM] | cytotoxicity increase [8] -6.06% [at 15.8 µM] | activity change, negative = cytotoxic [9] 0.713% [at 15.8 µM] | activity change, negative = cytotoxicity [10] -1.62% [at 15.8 µM] | activity change, negative = cytotoxicity [11] -0.375% [at 15.8 µM] | activity change [12] -6.11% [at 15.8 µM, active compounds read high] | activity change, negative = cytotoxicity [13] -1.91% [at 15.8 µM] | cytotoxicity increase [14] -10.2% [at 15.8 µM] | activity change, negative = cytotoxicity [15] -3.18% [at 19 µM] | viability change, negative = cytotoxic [16] -0.888% [at 19 µM] | activity change, negative = inhibition [19] -4.15% [at 19 µM] | outcome [20] | activity change, negative = inhibition [17] 3.65% [at 19 µM]

CC(=O)OC(C)(C)Cc1ccccc1
inactive: Potency [1] | outcome [2] | Potency [3] | Potency [4] | outcome [5] | Potency [6] | Potency [7] | Potency [8] | outcome [9] | Potency [10] | Potency [11] | Potency [12] | Potency [13] | Potency [14] | Potency [15] | Potency [16] | Potency [17]

O=C1OC(=O)c2cc(Oc3ccc4c(c3)C(=O)OC4=O)ccc21
inactive: Potency [1] | outcome [2] | Potency [3] | Potency [4] | outcome [5] | Potency [6] | Potency [7] | Potency [8] | outcome [9] | Potency [10] | Potency [11] | Potency [12] | Potency [13] | Potency [14] | Potency [15] | Potency [16] | Potency [19] | Potency [17]

Cc1ccc2c(c1)c1c3n2CCNC3CCC1 (stereo not given)
inactive: Potency [1] | outcome [2] | Potency [3] | Potency [4] | outcome [5] | Potency [6] | Potency [7] | Potency [8] | outcome [9] | Potency [10] | Potency [11] | Potency [12] | Potency [13] | Potency [14] | Potency [15] | Potency [16] | Potency [17]

CCCCOC(=O)C(C)OC(=O)CCC (stereo not given)
inactive: Potency [1] | outcome [2] | Potency [3] | Potency [4] | outcome [5] | Potency [6] | Potency [7] | Potency [8] | outcome [9] | Potency [10] | Potency [11] | Potency [12] | Potency [13] | Potency [14] | Potency [15] | Potency [16] | Potency [19]

CN(C)CCOCCN(C)CCO
inactive: Potency [1] | outcome [2] | Potency [3] | Potency [4] | outcome [5] | Potency [18] | Potency [7] | Potency [8] | outcome [9] | Potency [10] | Potency [11] | Potency [12] | Potency [13] | Potency [14] | Potency [15] | Potency [16] | Potency [19] | Potency [17]

C=C(C)C(=O)OC
inactive: Potency [1] | outcome [2] | Potency [3] | Potency [4] | outcome [5] | Potency [6] | Potency [7] | Potency [8] | outcome [9] | Potency [10] | Potency [11] | Potency [12] | Potency [13] | Potency [14] | Potency [16] | Potency [17]

CCCCC[Si](OCC)(OCC)OCC
inactive: Potency [1] | outcome [2] | Potency [3] | Potency [4] | outcome [5] | Potency [18] | Potency [7] | Potency [8] | outcome [9] | Potency [10] | Potency [11] | Potency [12] | Potency [13] | Potency [14] | Potency [15] | Potency [16] | Potency [17]

O=C(O)Cc1cccc(-c2cc(CCCCCCc3ccc(O[C@H]4O[C@H](CO)[C@@H](O)[C@H](O)[C@@H]4O)c(-c4cccc(CC(=O)O)c4)c3)ccc2O[C@H]2O[C@H](CO)[C@@H](O)[C@H](O)[C@@H]2O)c1
inactive: cytotoxicity increase [1] 15.1% [at 0.29 µM] | activity change, negative = cytotoxic [2] -9.69% [at 0.29 µM] | cytotoxicity [3] 15.2% [at 0.29 µM] | cytotoxicity increase [4] 20% [at 0.29 µM] | activity change, negative = cytotoxicity [5] 3.85% [at 0.29 µM] | cytotoxicity increase [18] -14.2% [at 0.29 µM] | cytotoxicity increase [8] -1.66% [at 0.29 µM] | activity change, negative = cytotoxic [9] 17.8% [at 0.29 µM] | activity change, negative = cytotoxicity [10] -1.38% [at 0.29 µM] | activity change, negative = cytotoxicity [11] 11.8% [at 0.29 µM] | activity change [12] -7.34% [at 0.29 µM, active compounds read high] | cytotoxicity increase [14] 23.5% [at 0.29 µM] | activity change, negative = cytotoxicity [15] -0.713% [at 0.349 µM] | viability change, negative = cytotoxic [16] -0.767% [at 0.349 µM] | outcome [20] | activity change, negative = inhibition [17] 0.203% [at 0.349 µM]

CCC(O)C(C)(C)C (stereo not given)
inactive: Potency [1] | outcome [2] | Potency [3] | Potency [4] | outcome [5] | Potency [6] | Potency [7] | Potency [8] | outcome [9] | Potency [10] | Potency [11] | Potency [13] | Potency [14] | Potency [15] | Potency [16] | Potency [19] | Potency [17]
